According to PubChem BioAssay AID651919 (Sanford-Burnham Center for Chemical Genomics, 2012):
Where “and” joins values, the source holds several entries; their conditions need not be identical. Identical values can stand only once.

target: C-X-C chemokine receptor type 6 (Homo sapiens) (UniProt O00574); test: CXCR6 and CXCR5 receptor antagonist panel, profiling panel, selectivity assay for CXCR6 antagonist project, cell-based, CHO-K1 PathHunter beta-arrestin, luminescence, set 4 (AID 651919); conditions: run 1, at 79 µM (top of the series)
Sequence (O00574 whole entry, looked up): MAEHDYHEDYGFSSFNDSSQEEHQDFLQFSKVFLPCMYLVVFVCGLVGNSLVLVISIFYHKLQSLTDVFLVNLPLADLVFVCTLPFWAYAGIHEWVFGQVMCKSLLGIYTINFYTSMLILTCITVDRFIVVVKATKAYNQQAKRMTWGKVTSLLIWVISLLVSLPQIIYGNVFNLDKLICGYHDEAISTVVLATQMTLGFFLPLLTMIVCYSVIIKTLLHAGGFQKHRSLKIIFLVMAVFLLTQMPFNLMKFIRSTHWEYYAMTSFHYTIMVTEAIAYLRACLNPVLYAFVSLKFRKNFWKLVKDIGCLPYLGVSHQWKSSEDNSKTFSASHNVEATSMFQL

In order of falling inhibition:
1. COc1ccccc1NC(=O)CN1C2CCCC1CC(NC(=O)c1cc(OC)c(OC)c(OC)c1)C2 (centres undefined)  97.4%
2. COc1cc(C(=O)NC2CC3CCCC(C2)N3CC(=O)Nc2ccc(Cl)cc2)cc(OC)c1OC (centres undefined)  88.2%
3. COc1cc(C(=O)NC2CC3CCCC(C2)N3CC(=O)Nc2ccc(F)cc2)cc(OC)c1OC (centres undefined)  84.8%
4. COc1cc(C(=O)NC2CC3CCCC(C2)N3CC(=O)Nc2ccc(C)cc2)cc(OC)c1OC (centres undefined)  79%
5. COc1ccc(NC(=O)CN2C3CCCC2CC(NC(=O)c2cc(OC)c(OC)c(OC)c2)C3)cc1 (centres undefined)  66.4%
6. COc1ccc(CN2C3CCCC2CC(NC(=O)c2cc(OC)c(OC)c(OC)c2)C3)cc1 (centres undefined)  57.9%
7. COc1ccc(C(=O)NC2CC3CCCC(C2)N3CC(=O)Nc2ccccc2)cc1OC (centres undefined)  33.7%
8. COc1ccc(C(=O)NC2CC3CCCC(C2)N3CC(=O)Nc2ccc(C)cc2)cc1OC (centres undefined)  23.5%
9. COc1cccc(C(=O)NC2CC3CCCC(C2)N3CC(=O)Nc2ccccc2)c1 (centres undefined)  16.6%
10. COc1cccc(C(=O)NC2CC3CCCC(C2)N3CC(=O)Nc2ccc(C)cc2)c1 (centres undefined)  16.6%
11. COc1ccc(C(=O)NC2CC3CCCC(C2)N3CC(=O)Nc2ccc(F)cc2)cc1OC (centres undefined)  15%
12. COc1ccc(C(=O)NC2CC3CCCC(C2)N3CC(=O)Nc2ccc(C)cc2)cc1 (centres undefined)  13.2%
13. COc1cc(OC)cc(C(=O)NC2CC3CCCC(C2)N3CC(=O)Nc2ccccc2)c1 (centres undefined)  12.4%
14. O=C(CN1C2CCCC1CC(NC(=O)c1ccc3c(c1)OCO3)C2)Nc1ccccc1 (centres undefined)  12.3%
15. COc1ccc(NC(=O)CN2C3CCCC2CC(NC(=O)c2ccc(OC)c(OC)c2)C3)cc1 (centres undefined)  12.2%
16. Cc1ccc(NC(=O)CN2C3CCCC2CC(NC(=O)c2ccc4c(c2)OCO4)C3)cc1 (centres undefined)  11.9%
17. COc1ccc(NC(=O)CN2C3CCCC2CC(NC(=O)c2cc(OC)cc(OC)c2)C3)cc1 (centres undefined)  11.5%
18. COc1cc(OC)cc(C(=O)NC2CC3CCCC(C2)N3CC(=O)Nc2ccc(C)cc2)c1 (centres undefined)  10.9%
19. O=C(CN1C2CCCC1CC(NC(=O)c1ccccc1)C2)Nc1ccccc1 (centres undefined)  10.1%
20. COc1ccc(C(=O)NC2CC3CCCC(C2)N3CC(=O)Nc2ccc(Cl)cc2)cc1OC (centres undefined)  9.09%
21. COc1cc(OC)cc(C(=O)NC2CC3CCCC(C2)N3CC(=O)Nc2ccc(F)cc2)c1 (centres undefined)  7.92%
22. COc1cc(OC)cc(C(=O)NC2CC3CCCC(C2)N3CC(=O)Nc2ccc(Cl)cc2)c1 (centres undefined)  5.14%
23. O=C(CN1C2CCCC1CC(NC(=O)c1ccc3c(c1)OCO3)C2)Nc1ccc(Cl)cc1 (centres undefined)  3.65%
24. COc1cccc(C(=O)NC2CC3CCCC(C2)N3CC(=O)Nc2ccc(Cl)cc2)c1 (centres undefined)  1.72%
25. COc1ccc(C(=O)NC2CC3CCCC(C2)N3CC(=O)Nc2ccccc2)cc1 (centres undefined)  0.75%
26. COc1ccc(NC(=O)CN2C3CCCC2CC(NC(=O)c2cccc(OC)c2)C3)cc1 (centres undefined)  0.669%
27. COc1ccc(NC(=O)CN2C3CCCC2CC(NC(=O)c2ccc4c(c2)OCO4)C3)cc1 (centres undefined)  -0.217%
28. O=C(CN1C2CCCC1CC(NC(=O)c1ccc3c(c1)OCO3)C2)Nc1ccc(F)cc1 (centres undefined)  -0.62%
29. COc1cccc(C(=O)NC2CC3CCCC(C2)N3CC(=O)Nc2ccc(F)cc2)c1 (centres undefined)  -1.02%
30. COc1ccc(NC(=O)CN2C3CCCC2CC(NC(=O)c2ccc(OC)cc2)C3)cc1 (centres undefined)  -3.32%
31. COc1ccc(C(=O)NC2CC3CCCC(C2)N3CC(=O)Nc2ccc(Cl)cc2)cc1 (centres undefined)  -4.29%
32. COc1ccc(C(=O)NC2CC3CCCC(C2)N3CC(=O)Nc2ccc(F)cc2)cc1 (centres undefined)  -4.57%

`COc1cc(C(=O)NC2CC3CCCC(C2)N3CC(=O)Nc2ccccc2)cc(OC)c1OC` (centres undefined) was tested, and the inhibition was 96.3% and 90.5%.
With `COc1cc(C(=O)NC2CC3CCCC(C2)N3CC(=O)Nc2ccccc2Cl)cc(OC)c1OC` (centres undefined) the inhibition was 99.8% and 101%.
